Data on 20 compounds can be found in PubChem BioAssay (NCI).

This is part of a sample that, as a whole, favours compounds with a hit. Of some 79,000 tested, about 15% had one in any assay. Unmarked numbers belong to inactive results. Active and inactive are the calls of the source. No stated cut-off is given here; in the data, active means growth inhibition above about 70%; inactive means the rest.

A short description of assay [1]: NCI Yeast Anticancer Drug Screen. Data for the rad50 strain (AID 155).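 Further: 0% = growth of vehicle-only cultures of the same strain.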 Particulars: S. cerevisiae rad50 strain growth inhibition, stronger effect = higher value; at 50.0 µM unless noted. The method in brief:
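Compounds were tested on a yeast strain with an engineered DNA damage repair alteration; the reported value is growth inhibition normalised to vehicle treatment.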

The nature of assay [2]: NCI Yeast Anticancer Drug Screen. Data for the mec2-1 strain (AID 157). The settings on record: S. cerevisiae mec2-1 strain, stronger effect = higher value; at 50.0 µM unless noted. In outline: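 Mutant yeast (mec2-1) grown with compound; growth inhibition relative to vehicle control reported.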
Assay [3] can be described thus: NCI Yeast Anticancer Drug Screen. Data for the sgs1 mgt1 strain (AID 161).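 Further: 0% = growth of cultures given vehicle only.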 The settings on record: S. cerevisiae sgs1 mgt1 strain, stronger effect = higher value; at 50.0 µM unless noted. The method in brief: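 This yeast growth screen uses a strain with defined DNA-repair lesions; compound-treated growth is compared with vehicle-treated growth.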
A short description of assay [4]: NCI Yeast Anticancer Drug Screen. Data for the cln2 rad14 strain (AID 165).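 Further: 0% = growth equal to vehicle treated cultures.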 The settings on record: S. cerevisiae cln2 rad14 strain, stronger effect = higher value; at 50.0 µM unless noted. The method in brief:
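Readout is yeast growth inhibition versus vehicle-treated controls, using a strain with cln2 and rad14 alterations exposed to compound.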

Assay [5] in a line: NCI Yeast Anticancer Drug Screen. Data for the bub3 strain (AID 167). The settings on record: S. cerevisiae bub3 mutant strain, stronger effect = higher value; at 50.0 µM unless noted. In outline: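 Growth of a checkpoint-deficient yeast mutant is measured after compound exposure. Values represent inhibition relative to vehicle.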
Assay [6] is described as follows: NCI Yeast Anticancer Drug Screen. Data for the mlh1 rad18 strain (AID 175). Particulars: S. cerevisiae mlh1 rad18 strain growth inhibition, stronger effect = higher value; at 50.0 µM unless noted. In outline:
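Genetically defined yeast (DNA repair-deficient) exposed to compounds; growth inhibition determined relative to vehicle.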

Consider `C=C1CC2(OC1=O)c1ccccc1C=Cc1ccccc12`, for which the growth inhibition in assay [1] was 26.8%; in assay [2] it was 13.4%; in assay [3], 55.1%; in assay [4] it was 48.8%; in assay [5] it was 47.5%; in assay [6] it was 50.4%.
On to `CCN(CC)C(=O)CCn1cc(F)c(=O)[nH]c1=O`, for which the growth inhibition in assay [1] is -65.8%; in assay [2], -51%; in assay [3] it was -35%; in assay [4] it was 1.65%; in assay [5], -25.8%; in assay [6], -15.9%.
In the case of `CC1=CSC2=NCCCCN12`, the growth inhibition was -9.5% in assay [1]; 2.3% in assay [2]; 13.3% in assay [3]; 8.55% in assay [4]; 18.2% in assay [5]; 16.1% in assay [6].
Take `O=C(O)/C(Cc1cn[nH]n1)=N\O`: the growth inhibition in assay [1] is -20.3%; in assay [2] it was -29.9%; in assay [3], -51.7%; in assay [4], -77%; in assay [5], -39.4%; in assay [6], -32%.
Consider `CCN(c1ccccc1)S(=O)(=O)C(C)S(=O)(=O)N(CC)c1ccccc1`, for which the growth inhibition in assay [1] was -1.05%; in assay [2] it was -10.5%; in assay [3] it was -1.2%; in assay [4], -19.8%; in assay [5] it was 2.2%; in assay [6] it was -6.85%.
Consider `Cn1c(-c2csc(-c3ccc(Cl)cc3)n2)n[nH]c1=S`, for which the growth inhibition is 5.65% in assay [1]; 12.8% in assay [2]; 11.6% in assay [3]; 8.3% in assay [4]; 6.35% in assay [5]; -36.1% in assay [6].
For the compound `CCCCNC(=O)/C=C/C(=O)NCCCC`, the growth inhibition in assay [1] is 11.5%; in assay [2] it was 1.95%; in assay [3], -0.9%; in assay [4] it was -36.4%; in assay [5], -7.35%; in assay [6], -1.5%.
Turning to `Cc1nnc2sc(N/N=C/c3ccccc3)nn12`, the growth inhibition is -35.5% in assay [1]; -29.9% in assay [2]; -69.2% in assay [3]; -13.8% in assay [4]; -10.1% in assay [5]; -71.3% in assay [6].
Regarding `Brc1cccc(C=NC23CC4CC(CC(C4)C2)C3)c1`, the growth inhibition in assay [1] is 13.7%; in assay [2] it was -13.8%; in assay [3], 12.4%; in assay [4], -52.1%; in assay [5] it was -13.3%; in assay [6] it was -4.6%.
For the compound `O=[N+]([O-])c1cccc(/C=C/c2ccnc3ccccc23)c1`, the growth inhibition is 10.2% in assay [1]; -13.1% in assay [2]; 2.95% in assay [3]; 5.65% in assay [4]; 19.4% in assay [5]; 4.15% in assay [6].
Turning to `O=C(Nc1ccc(Br)cc1)C(Br)C(Br)c1ccccc1` (stereo not given), the growth inhibition in assay [1] was 98% (active); in assay [2] it was 97.7% (active); in assay [3], 98.6% (active); in assay [4] it was 96.7% (active); in assay [5], 97.8% (active); in assay [6], 97.9% (active).
With `CC[N+](CC)(CC)Cc1cn(S(=O)(=O)c2ccccc2)c2ccccc12`, the growth inhibition was 4.3% in assay [1]; -0.7% in assay [2]; -0.95% in assay [3]; -64.7% in assay [4]; -0.7% in assay [5]; 5.95% in assay [6].
Consider `CS(=O)(=O)OCC1OC(n2ncc(=O)[nH]c2=O)C(O)C1O` (stereo not given), for which the growth inhibition in assay [1] was 6.9%; in assay [2], 13.7%; in assay [3], -7.1%; in assay [4], -2.45%; in assay [5], 2.95%; in assay [6], 11%.
As to `CC/C(C)=N\NS(=O)(=O)c1ccc(NC(C)=O)cc1`, the growth inhibition in assay [1] was -5%; in assay [2] it was -14.3%; in assay [3] it was 18.1%; in assay [4], 20.8%; in assay [5], -33.5%; in assay [6], -0.7%.
In the case of `N=C(N)SCc1ccc(Oc2ccc(CSC(=N)N)cc2)cc1`, the growth inhibition in assay [1] was 0.4%; in assay [2], 1.45%; in assay [3], -4.5%; in assay [4], 0.5%; in assay [5], -2.4%; in assay [6], 15.3%.
For `Fc1ccc2c(c1)-c1ccccc1C2`, the growth inhibition was -0.1% in assay [1]; -14.6% in assay [2]; -2.65% in assay [3]; 4.95% in assay [4]; -0.95% in assay [5]; -19.6% in assay [6].
In the case of `COc1ccc(C(=O)CCC2(C)OCCO2)cc1OC`, the growth inhibition in assay [1] was 27.3%; in assay [2], 5.8%; in assay [3] it was 18.9%; in assay [4], 8.4%; in assay [5], 21.9%; in assay [6], 17.5%.
As to `CC1CC(NC(=S)N(C)C)CC(C)(C)C1` (stereo not given), the growth inhibition in assay [1] was 6.9%; in assay [2], 3.65%; in assay [3] it was 18.8%; in assay [4], -10.8%; in assay [5], 47.9%; in assay [6] it was 3.55%.
With `CCCCCCCCCC(OCC)OCC`, the growth inhibition in assay [1] is -25.1%; in assay [2], -15.2%; in assay [3], -11.6%; in assay [4] it was -6.35%; in assay [5] it was -31.4%; in assay [6], -25.6%.
For `Nc1nc(N)c(N=O)c(Nc2ccccc2)n1`, the growth inhibition is 7.75% in assay [1]; 6.9% in assay [2]; -8.35% in assay [3]; 0.45% in assay [4]; 41.6% in assay [5]; 43.4% in assay [6].
